The source of these data is PubChem BioAssay (NCI).

The panel holds about 79,000 compounds, 15% with a hit somewhere; the sample as a whole holds those more often. The source made the active and inactive calls. Rule as the data show it: active = growth inhibition above about 70%; inactive = the rest. Where a SMILES comes first, the peptide text is derived from it. [ ]: non-standard residue; d: D form. The star is where a group is joined. Cbz = O=C(OCc1ccccc1)*; Nva = CCC[CH](N)C(=O)O

The experiment can be described thus: NCI Yeast Anticancer Drug Screen. Data for the rad50 strain (AID 155).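 Also: 0% = growth of vehicle-only cultures of the same strain.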 As to conditions: S. cerevisiae rad50 strain growth inhibition; at 50.0 µM; hits give high values. The method in brief:
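Cells are treated with compound, grown, and their growth is then scored against vehicle-only cultures of the same repair-deficient yeast strain.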
Turning to `CCCNS(=O)(=O)c1ccccc1C(=O)NC1CCCCC1`, the growth inhibition was 3.25% (inactive).

Regarding `Nc1cc(Cl)c(F)cc1Cl`, the growth inhibition is -13.3% (inactive). With `C[N+](C)(Cn1nc(Cl)c2ccc([N+](=O)[O-])cc21)Cn1nc(Cl)c2ccc([N+](=O)[O-])cc21`, the growth inhibition was 43.6% (inactive). For `CCOC(=O)c1cc(C)nc2c1c(=O)n(-c1ccccc1)c(=O)n2CCCCN1CCN(c2ccccc2)CC1`, the growth inhibition was -1.7% (inactive).

For `CC(=Nc1cccc2ccccc12)c1c(O)cc(C)oc1=O`, the growth inhibition was 20.4% (inactive). For `COc1cc2ccccc2ccc1=O`, the growth inhibition is 13.4% (inactive). As to `O=C(Cc1cc2ccccc2[nH]c1=O)Nc1ccccc1`, the growth inhibition is 9.55% (inactive). Take `N=C(N)S/C=C/C(=O)O`: the growth inhibition is -18.8% (inactive).

Regarding `CCOC(=O)CCC(NC(=O)C(CCC(=O)OCC)NC(=O)OCc1ccccc1)C(=O)O` (stereo not given) (tested in a mixture with another compound) (Cbz-Glu(OEt)-Glu(OEt)-OH; configuration not given here), the growth inhibition was -43.5% (inactive).

For `O=C1C(OCc2ccccc2)=C(OCc2ccccc2)C(=O)c2ccccc21`, the growth inhibition is 14.2% (inactive). On to `CN(C)Cc1ccccc1COC(=O)c1ccccc1`, for which the growth inhibition was 19.1% (inactive). With `CCCCCCC1NN(C(C)=O)C(CCCCCC)NN1C(C)=O` (stereo not given), the growth inhibition is 10.5% (inactive). For the molecule `NCCCC(=O)NCCCCCCCCCCNC(=O)CCCN`, the growth inhibition was 29.3% (inactive). On to `O=[N+]([O-])c1cccc(CC(=S)N2CCOCC2)c1`, for which the growth inhibition was 14.4% (inactive). Turning to `CNCCC(Oc1ccccc1OC)c1ccccc1` (stereo not given), the growth inhibition is 30.2% (inactive). As to `NC1(C(=O)OCc2ccccc2)CCCC1`, the growth inhibition was 18.6% (inactive). With `CC(C)N1C(=O)c2ccccc2C1=O` the figure was 26.8% (inactive). Take `O=C1c2ccccc2-c2ccc3c4ccc5c6c(ccc(c7ccc1c2c73)c64)-c1ccccc1C5=O`: the growth inhibition is 25% (inactive).

In the case of `O=S1(=O)NC2CCC3NS(=O)(=O)NC4CCC(N1)N4S(=O)(=O)N23` (stereo not given), the growth inhibition was -3.75% (inactive). Turning to `CC(C)(C)n1c(=O)[nH]c(=O)n1C(C)(C)C`, the growth inhibition is 5.75% (inactive). For `C[Si](C)(C)c1ccc2c(c1O)C(=O)c1ccccc1C2=O`, the growth inhibition is 10.6% (inactive).

`CC(C)(Oc1ccc(/C=C/C(=O)c2ccc(Cl)cc2)cc1)C(=O)Nc1c(Cl)cccc1Cl`: the growth inhibition was 0.85% (inactive). Regarding `Cc1ccc(N=Nc2c(O)ccc3n[nH]nc23)cc1`, the growth inhibition is 2.75% (inactive).

`CC1(c2cccc(N)c2)OCCO1`: the growth inhibition is 7.4% (inactive). Turning to `Cc1cc(Br)c(NC(=O)c2c(-c3c(Cl)cccc3Cl)noc2C)c(Br)c1`, the growth inhibition was -3.35% (inactive). As for `COC(=O)/C(=C\C(=O)c1ccc(Br)cc1)NN=C(c1ccccc1)c1ccccc1`, the figure is -20.3% (inactive); as for `O=C(Nc1ccc(N=C=S)cc1Cl)c1ccc2ccccc2c1O`, 15.6% (inactive).

Consider `O=C1CCCCCCCC(=O)Nc2ccc3nc4ccccc4c(c3c2)SCCCCCCCCCSc2c3ccccc3nc3ccc(cc23)N1`, for which the growth inhibition is 27.7% (inactive). `CCCC(NC(=O)OCc1ccccc1)C(=O)NC(Cc1ccc(O)cc1)C(=O)O` (stereo not given) (Cbz-[Nva]-Tyr-OH; configuration not given here): the growth inhibition is -3.5% (inactive). With `O=S(CCO)c1ccc(Cl)cc1` (stereo not given) the figure was -26.1% (inactive); with `CC1(C)CSC(C)(C)C(=O)N1`, 4.9% (inactive); with `CCOc1c(Cl)c(Cl)c(Cl)c(Cl)c1Cl`, -9.8% (inactive). Consider `N#Cc1nc(Cc2ccccc2)oc1N`, for which the growth inhibition is 27.3% (inactive).

Take `Cc1nc(-n2nc(-c3ccccc3)cc2-c2ccccc2)sc1C(=O)/C=C/c1ccc(Cl)c(Cl)c1`: the growth inhibition is 53.2% (inactive). On to `COC(=O)c1c(O)ccc(O)c1C(=O)OC`, for which the growth inhibition is -15.7% (inactive). Regarding `COC(=O)c1cc([N+](=O)[O-])c(Br)s1`, the growth inhibition is 99.3% (active).

Regarding `CCOC(=O)NC(C(=O)OCC)(N1CCN(c2cc3c(cc2F)c(=O)c(C(=O)O)cn3CC)CC1)C(F)(F)F` (stereo not given), the growth inhibition was -10.5% (inactive). Turning to `CCCCCCCCCSCCOC(=S)N(C)C`, the growth inhibition was 13.7% (inactive).

Turning to `CN(C)C(=O)NC(=S)N(C)C`, the growth inhibition is -4.05% (inactive). With `CCC1(CC)CC(=O)NC1=O`, the growth inhibition was -4.95% (inactive).
